Assay results as given in PubChem BioAssay (NCATS).
“And” between values parts separate entries of the source, which are not always exact repeats. Equal entries are not always repeated. Inconclusive results are not listed. The source made the active and inactive calls. Unless noted, calls come from the whole dose curve; as a rule, active = well fitted curve in the direction sought with a large enough effect; inconclusive = small, poorly fitted or top-dose-only effect, or another doubt; inactive = no such curve, though single readings can be large; an effect the other way counts as inactive or inconclusive.

Assays:
[1] = Cell Viability - MRC5 (AID 434; calls by dose curve;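 note: potency is the fitted concentration of half-maximal effect; cells exposed to compound for 40 hours at 37 °C; potency reflects cytotoxicity seen as loss of intracellular ATP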); settings: MRC5 lung fibroblast viability, qHTS
In short: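 qHTS cytotoxicity in human lung fibroblast MRC5 cells; 40 hr treatment, 37 °C; cellular ATP by luciferase luminescence; DMSO = 0%, 100 uM tamoxifen = 100% inhibition; Hill-fit AC50.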

[2] = Cellular Toxicity (caspase-3) HepG2 (AID 654); settings: HepG2 caspase-3 activation, luminescence; series mostly up to 92.2 µM;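 note: cells exposed to compound for 16 hours before reading; 0% = DMSO alone and 100% = caspase signal from 100 µM tamoxifen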
In short: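 qHTS, HepG2, 1500 cells/well, complete medium; cpd 16 h 37 °C; Caspase-Glo 3/7, 20 min RT; lum. Norm: DMSO vs 100 uM tamoxifen; AC50 Hill fit.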

[3] = Cellular Toxicity (caspase-3) HUV-EC-C (AID 656); settings: HUV-EC-C cells, caspase-3 activation (apoptosis); series mostly up to 92.2 µM
In short: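 Read-out: luminescence proportional to caspase 3/7 activity, measured 20 min after adding Caspase-Glo 3/7 reagent. Cells (HUV-EC-C) had received compound for 16 hr at 37°C. Increases relative to DMSO and 100 uM tamoxifen gave concentration-response AC50 values.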

[4] = Cellular Toxicity (caspase-3) SHSY5Y (AID 657); settings: SH-SY5Y caspase-3 activation; series mostly up to 91.7 µM
In short: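 Cells plated and incubated 5 h at 37 °C, dosed over a concentration range, incubated 16 h, then given Caspase-Glo 3/7 reagent for 1 h at room temperature before luminescence reading. Staurosporine (10 uM) defined full stimulation.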

[5] = Cellular Toxicity (caspase-3) BJ (AID 658); settings: BJ fibroblasts, luminescence; Potency: caspase-3 activation; series mostly up to 91.7 µM
In short: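 Readout: Caspase-Glo 3/7 luminescence increase in BJ cells after 16 hr treatment at 37 °C. Staurosporine and tamoxifen served as positive controls; AC50 values came from Hill modelling of data normalized to DMSO and 10 uM staurosporine.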

[6] = Cellular Toxicity (caspase-3) MRC-5 (AID 659); settings: MRC-5 cells, luminescence, normalized: DMSO 0%, 10 µM staurosporine 100%; series mostly up to 91.7 µM
In short: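 Concentration-dependent caspase 3/7 activation is measured in human normal lung fibroblasts (MRC-5) following 16-hour treatment. AC50 values come from standard Hill-equation modeling of luminescence normalized to DMSO and 10 uM staurosporine.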

[7] = Cellular Toxicity (caspase-3) Mesangial (AID 660); settings: mesangial cells, normalized: DMSO 0%, 100 µM tamoxifen 100%; series mostly up to 91.7 µM;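 note: cells exposed to compound for 16 h before the caspase read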
In short: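 Concentration-response qHTS: compound-induced rise in caspase 3/7 luminescence in human mesangial cells after 16 h, normalized to DMSO and 100 uM tamoxifen controls.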

[8] = Cellular Toxicity (caspase-3) SK-N-SH (AID 661); settings: SK-N-SH caspase-3 activation, qHTS, DMSO as zero, staurosporine as full; series mostly up to 91.7 µM
In short: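 Caspase 3/7 activation is measured as a luminescence increase from aminoluciferin released by substrate cleavage in SK-N-SH cells after 16 hr compound treatment; values are AC50 from concentration-response curves.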

[9] = Cellular Toxicity (caspase-3) H-4-II-E (AID 663); settings: H-4-II-E rat hepatoma; Potency: caspase-3 activation; series mostly up to 92.2 µM;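 note: cells exposed to compound for 16 hr before readout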
In short: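 Apoptosis induction is scored as increased luminescence from caspase 3/7 substrate cleavage in rat hepatoma H-4-II-E cells exposed to compound for 16 hr. Activity is scaled between DMSO and 100 uM tamoxifen.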

[10] = Cellular Toxicity (caspase-3) Hek293 (AID 664); settings: HEK293 caspase-3 activation, DMSO = 0%, 100 µM tamoxifen = 100%; at 92.2 µM (top of the series);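 note: cells exposed to compound for 16 h at 37 °C before readout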
In short: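 Activation of caspase-3/7 is measured as increased luminescence from cleaved peptide-aminoluciferin substrate in HEK293 cells treated 16 hours at 37 °C. AC50 values come from Hill-equation fits of concentration-response data.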

[11] = Cellular Toxicity (caspase-3) N2a (AID 665); settings: N2a cells, luminescence, normalized: DMSO 0%, 10 µM staurosporine 100%; series mostly up to 92.2 µM;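 note: compound exposure lasted 16 h at 37 °C before readout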
In short: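 Plated mouse neuroblastoma N2a cells received titrated compounds for 16 h in complete medium. Caspase activity was then detected with a peptide-aminoluciferin luminescent reagent.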

[12] = Cellular Toxicity (caspase-3) Renal Proximal Tubule (AID 667); settings: renal proximal tubule cells, primary cells freshly taken from rat; Potency: caspase-3 activation; series mostly up to 91.7 µM;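 note: cells exposed to compound for 16 hours at 37 °C before detection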
In short: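 In qHTS format, rat primary proximal tubule cells seeded at 1000 per well are exposed to compounds for 16 hours at 37 °C. An increase in Caspase-Glo 3/7 luminescence indicates caspase activation.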

[13] = MultiTox-Fluor Cytotoxicity Assay - LYMP1-001 - Dead Cells (AID 946); settings: LYMP1-001 lymphoblastoid cells, dead-cell protease fluorescence; series mostly up to 92.2 µM;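 note: 0% = DMSO and 100% = tetraoctylammonium bromide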
In short: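 AC50 from Hill fit of concentration-response; data normalized to DMSO (basal) and 15 uM tetraoctylammonium bromide (100%). LYMP1-001 lymphoblastoid cells, 2500/well, 16 hr compound at 37 C; dead-cell protease fluorescence, Ex/Em 485/520.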

[14] = MultiTox-Fluor Cytotoxicity Assay - LYMP1-003 - Dead Cells (AID 961); settings: LYMP1-003 lymphoblastoid cells, dead-cell protease fluorescence; series mostly up to 92.2 µM;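 note: 0% = DMSO and 100% = tetraoctylammonium bromide; nearly all actives have a fitted effect of over 70% in size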
In short: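 Human lymphoblastoid LYMP1-003 cells (2500/well) were treated with compounds for 16 hr at 37 C in complete medium. Dead-cell protease release was read by bis-AAF-R110 fluorescence (Ex/Em 485/520). AC50 came from Hill fits, normalized to DMSO and 15 uM tetraoctylammonium bromide.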

[15] = MultiTox-Fluor Cytotoxicity Assay - LYMP1-003 - Live Cells (AID 962); settings: LYMP1-003 lymphoblastoid cells, MultiTox-Fluor live-cell protease fluorescence; series mostly up to 92.2 µM;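 note: 0% = DMSO only and full loss = 92 µM tetraoctylammonium bromide; cytotoxic hits lower the live-cell protease signal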
In short: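 Cells plated at 2500 per well and incubated 5 hr; compounds added and incubated 16 hr at 37 C; MultiTox-Fluor reagent added for 60 min at room temperature; fluorescence of liberated AFC measured at 405/510 nm.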

[16] = Cell Viability - LYMP1-003 - Assay at 24 hr (AID 963); settings: LYMP1-003 lymphoblastoid cell viability; series mostly up to 92.2 µM;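 note: plate controls were DMSO only for no effect and tetraoctylammonium bromide positive control for full effect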
In short: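 Acute toxicity in LYMP1-003 lymphoblastoid cells: 24 hr compound treatment at 37 C, ATP measured with CellTiter-Glo after 30 min at room temperature. AC50 derived by fitting the Hill equation to qHTS titrations.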

[17] = Cell Viability - LYMP1-002 - Assay at 24 hr (AID 993); settings: LYMP1-002 lymphoblastoid cells viability; series mostly up to 92.2 µM; note: % is set by controls: 0 for no effect and ±100 for the full control effect
In short: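 qHTS, LYMP1-002 lymphoblastoid, 24 h cpd, 37 C, CellTiter-Glo ATP luminescence; AC50 via Hill eq.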

[18] = qHTS Assay for Identification of Small Molecule Inducers of Hypoxia Response (AID 2120; active = well fitted curve in the direction sought with a large enough effect in the signal ratio, with a control signal flat, not every such curve was filed as active; the % refers to the signal ratio; note: 0% is about no effect); settings: hypoxia response reporter cells, beta-lactamase ratio readout; series mostly up to 104 µM
In short: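 Induction of beta-lactamase reporter activity was measured in CellSensor HRE-bla ME-180 cells after 17 h compound treatment at 37 degrees C, using CCF4 substrate and the 460nm/530nm emission ratio to derive AC50 values.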

[19] = molecular target: Peroxisome proliferator-activated receptor alpha (Homo sapiens) (UniProt Q07869); test: qHTS assay for small molecule agonists of the peroxisome proliferator-activated receptor alpha (PPARalpha) signaling pathway (AID 651778); settings: PathHunter PPARalpha complementation, chemiluminescence, 6 h; max response: active compounds read high; note: % of control where 0% means no effect
In short: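 Chemiluminescence from complemented enzyme reported PPARalpha activation in cells after 6 hr of compound treatment at 37 C. The detection reagent was incubated for 60 min at room temperature, and compounds were scored as agonists.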

[20] = qHTS assay for cell viability of the p53RE-bla HCT-116 cell line (AID 743292); settings: p53RE-bla HCT-116 viability, ATP luminescence, 16 h; series mostly up to 95 µM; note: % is set by controls: 0 for no effect and ±100 for the full control effect; nearly all actives have a fitted effect of over 55% in size
In short: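 Intracellular ATP of p53RE-bla HCT-116 cells measured by luciferase luminescence following 16 h compound incubation at 37 C; DMSO-only wells served as vehicle controls.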

Peroxisome proliferator-activated receptor alpha (Homo sapiens), sequence (Q07869 whole entry, looked up): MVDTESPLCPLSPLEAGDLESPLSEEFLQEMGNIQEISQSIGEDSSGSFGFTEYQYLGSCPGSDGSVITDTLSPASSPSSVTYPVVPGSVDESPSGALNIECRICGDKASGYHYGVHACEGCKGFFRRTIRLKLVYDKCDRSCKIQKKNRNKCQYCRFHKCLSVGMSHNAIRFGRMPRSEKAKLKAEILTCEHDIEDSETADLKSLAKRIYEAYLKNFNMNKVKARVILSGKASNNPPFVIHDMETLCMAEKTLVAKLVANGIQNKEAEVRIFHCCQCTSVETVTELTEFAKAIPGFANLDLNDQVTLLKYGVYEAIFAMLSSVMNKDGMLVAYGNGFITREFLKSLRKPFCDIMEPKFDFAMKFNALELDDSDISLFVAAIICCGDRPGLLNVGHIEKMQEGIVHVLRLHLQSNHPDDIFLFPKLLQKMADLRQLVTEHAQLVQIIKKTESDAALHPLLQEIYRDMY

C=Cc1cccc(C)c1
inactive: Potency [1] > 92 µM | Potency [2] | Potency [3] | Potency [4] | Potency [5] | outcome [6] | outcome [7] | outcome [8] | Potency [9] | caspase-3 activation [10] -0.822% | outcome [11] | Potency [12] | Potency [13] | Potency [14] | Potency [15] | Potency [16] | Potency [17] | Potency [18] | max response [19] -4.17% | Potency [20]

C=C(C#N)C(=O)OCC
inactive: Potency [1] > 92 µM | Potency [2] | Potency [3] | Potency [4] | Potency [5] | outcome [6] | outcome [7] | outcome [8] | Potency [9] | caspase-3 activation [10] -3.19% | outcome [11] | Potency [12] | Potency [13] | Potency [14] | Potency [15] | Potency [16] | Potency [17] | Potency [18] | max response [19] -1.15% | Potency [20]

Nc1ccc(-c2ccc(N)c(O)c2)cc1O
inactive: Potency [1] > 92 µM | Potency [2] | Potency [3] | Potency [4] | Potency [5] | outcome [6] | outcome [8] | Potency [9] | caspase-3 activation [10] 0.00867% | outcome [11] | Potency [12] | Potency [13] | Potency [14] | Potency [15] | Potency [16] | Potency [17] | Potency [18] | max response [19] -5.39% | Potency [20]

CCCCC(CC)COC(=O)COc1ccc(Cl)cc1Cl (centres undefined)
inactive: Potency [1] > 92 µM | Potency [2] | Potency [3] | Potency [4] | Potency [5] | outcome [6] | outcome [7] | outcome [8] | Potency [9] | caspase-3 activation [10] 1.58% | outcome [11] | Potency [12] | Potency [13] | Potency [14] | Potency [15] | Potency [16] | Potency [17] | Potency [18] | max response [19] -1.4% and -1.03% | Potency [20]

CCc1ccc(C(c2ccc(CC)cc2)C(Cl)Cl)cc1
inactive: Potency [1] > 92 µM | Potency [2] | Potency [3] | Potency [4] | Potency [5] | outcome [6] | outcome [7] | outcome [8] | Potency [9] | caspase-3 activation [10] 1.15% | outcome [11] | Potency [12] | Potency [13] | Potency [14] | Potency [15] | Potency [16] | Potency [17] | Potency [18] | max response [19] -1.02% | Potency [20]

C1CCCNCC1
inactive: Potency [1] > 92 µM | Potency [2] | Potency [3] | Potency [4] | Potency [5] | outcome [6] | outcome [7] | outcome [8] | Potency [9] | caspase-3 activation [10] 2.08% | outcome [11] | Potency [12] | Potency [13] | Potency [14] | Potency [15] | Potency [16] | Potency [17] | Potency [18] | max response [19] 0.101% | Potency [20]

CC(=O)OC(C(=O)c1ccccc1)c1ccccc1 (centres undefined)
inactive: Potency [1] > 92 µM | Potency [2] | Potency [3] | Potency [4] | Potency [5] | outcome [6] | outcome [7] | outcome [8] | Potency [9] | caspase-3 activation [10] -0.138% | outcome [11] | Potency [12] | Potency [13] | Potency [14] | Potency [15] | Potency [16] | Potency [17] | Potency [18] | max response [19] -5.41% | Potency [20]

C=CC(C)(O)CCCC(C)CCCC(C)CCCC(C)C (centres undefined)
inactive: Potency [1] > 92 µM | Potency [2] | Potency [3] | Potency [4] | Potency [5] | outcome [6] | outcome [7] | outcome [8] | Potency [9] | caspase-3 activation [10] 1.05% | outcome [11] | Potency [12] | Potency [13] | Potency [14] | Potency [15] | Potency [16] | Potency [17] | Potency [18] | max response [19] 2.41% | Potency [20]

CCCCC(CC)COP(=O)(OCC(CC)CCCC)OCC(CC)CCCC (centres undefined)
inactive: Potency [1] > 92 µM | Potency [2] | Potency [3] | Potency [4] | Potency [5] | outcome [6] | outcome [7] | outcome [8] | Potency [9] | caspase-3 activation [10] 2.89% | outcome [11] | Potency [12] | Potency [13] | Potency [14] | Potency [15] | Potency [16] | Potency [17] | Potency [18] | max response [19] -6.02% | Potency [20]
